Rows were chosen to be rich in hits. Some 5.4% of all compounds tested hit in one or more screens of this group.
HPGD inh = blocks human HPGD enzyme activity. Potency, µM, most hits filed as inhibitors. 150,000 compounds, 4.3% hits. P15428. purified HPGD, NADH fluorescence kinetic, PGE2 substrate; active = well fitted inhibition curve with a large enough effect, not every such curve was filed as active; inconclusive = small, poorly fitted or top-dose-only effect, or another doubt; inactive = no such curve, though single readings can be large or run the other way
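NADH formation kinetics: reaction with 30 uM PGE2 and 1 mM NAD+ (final), 20 nM enzyme, Tris-HCl pH 8 with Tween 20, after 15 min compound preincubation at room temperature. Fluorescence change, last versus first of five reads.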
IMPase Li cell = cell-permeable IMPase inhibitors with lithium potentiation; 210,000 compounds, 0.35% hits; Potency, µM (doses to about 59.4 µM), actives largely listed as inhibitors; CHO-M1 cells, IP1 TR-FRET (IP-One), carbachol + lithium; AID 1457;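 note: IP1 builds up when IMPase is blocked and the TR-FRET signal falls; nearly all actives have a fitted effect of over 50% in size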
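Lithium-sensitised IP1 accumulation assay; M1-expressing CHO cells treated 30 min at 37C with compound. Competitive antibody detection by time-resolved FRET followed a 10 min room-temperature lysis step.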
ALOX15B inhib = inhibitors of human 15-lipoxygenase 2 (ALOX15B); O15296; purified 15hLO-2, xylenol orange hydroperoxide absorbance; 110,000 compounds, 0.56% hits; Potency, µM (titrated, usually from 57.1 µM), actives largely listed as inhibitors; note: nearly all actives have a fitted effect of over 60% in size
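Screening format was qHTS against 50 nM purified 15hLO-2 in Hepes pH 7.5 with detergent. Activity follows hydroperoxide formation from 45 uM arachidonic acid, measured as 573:405 nm absorbance ratio of the ferric-xylenol orange complex.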
IMPase cell inh = IMPase inhibition in cells | 120,000 tested, under 10 active | AID 901 | inhibition (IP1 accumulation), % at 46.1 µM | P97697 | CHO-M1 cells, IP1 accumulation, HTRF TR-FRET ratio; active = well fitted curve in the direction sought with a large enough effect in the signal ratio, not every such curve was filed as active; inconclusive = small, poorly fitted or top-dose-only effect, or a change in a side signal; inactive = no such curve, though single readings can be large or run the other way; the % refers to the signal ratio;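 note: cells stimulated with carbachol in lithium chloride buffer; higher means more IMPase inhibition seen as more IP1 and lower FRET ratio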
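Measured: the HTRF emission ratio (665/620 nm) plus the 620 nm donor channel, each fitted to the Hill equation to give AC50. Cells were CHO-M1 given compounds up to 46 uM and a 30 min carbachol stimulation at 37C.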
PNC inhibitor = blocks assembly of the perinucleolar compartment. PC3M PTB-GFP, PNC prevalence imaging, 16 h; stronger effect = lower value. activity change (PNC), negative = inhibition, % at 10 µM. 140,000 compounds, 3.1% hits;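 active = readout at or below -70, meaning at least 70% loss of cells showing the perinucleolar compartment, a nuclear body marking cancer cells; inconclusive = readout between -30 and a set limit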
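PC3M cells stably expressing PTB-GFP, 750–1000 cells/well, treated 16 h at 37 °C with compound (23 nl of library stock), in duplicate. After paraformaldehyde fixation and Hoechst stain, imaged at 20x; PNC prevalence scored by image analysis.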
12-hLO inh = blocks human 12-lipoxygenase activity. Potency, µM (doses to about 57.1 µM), hits mostly inhibitors. P18054. purified 12-hLO, xylenol orange hydroperoxide absorbance. 150,000 compounds, 0.12% hits; note: nearly all actives have a fitted effect of over 55% in size
Target sequence (P18054 whole entry, looked up): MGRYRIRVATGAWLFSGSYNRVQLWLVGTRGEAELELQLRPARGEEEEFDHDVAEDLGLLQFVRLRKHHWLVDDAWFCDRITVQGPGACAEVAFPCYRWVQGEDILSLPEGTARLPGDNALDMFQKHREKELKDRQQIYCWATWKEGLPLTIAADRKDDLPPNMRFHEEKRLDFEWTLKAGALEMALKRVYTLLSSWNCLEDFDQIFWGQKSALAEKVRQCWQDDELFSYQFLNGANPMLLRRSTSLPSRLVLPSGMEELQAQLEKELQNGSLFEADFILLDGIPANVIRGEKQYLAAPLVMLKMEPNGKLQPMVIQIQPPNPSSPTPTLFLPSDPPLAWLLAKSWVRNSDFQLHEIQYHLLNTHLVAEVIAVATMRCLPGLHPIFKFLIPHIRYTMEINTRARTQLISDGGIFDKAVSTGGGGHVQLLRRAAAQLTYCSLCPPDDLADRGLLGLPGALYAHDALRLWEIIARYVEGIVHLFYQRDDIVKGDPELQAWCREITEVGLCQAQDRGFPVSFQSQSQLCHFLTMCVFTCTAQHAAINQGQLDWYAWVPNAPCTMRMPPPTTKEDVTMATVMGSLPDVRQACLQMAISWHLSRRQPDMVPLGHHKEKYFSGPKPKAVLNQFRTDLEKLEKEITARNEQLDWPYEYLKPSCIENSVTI
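Purified human 12hLO (150 nM), preincubated 15 min with compound, then 40 uM arachidonic acid for 30 min, room temperature, Hepes pH 7.0 with 0.01% Triton X-100. Hydroperoxide detected by ferrous iron/xylenol orange; 573/405 nm absorbance ratio gives reaction progress.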
Large screens that a line does not name were inactive. Unless noted, calls come from the whole dose curve; as a rule, active = well fitted curve in the direction sought with a large enough effect; inconclusive = small, poorly fitted or top-dose-only effect, or another doubt; inactive = no such curve, though single readings can be large; an effect the other way counts as inactive or inconclusive.

O=[N+]([O-])c1ccc(CSCc2ccc(Cl)cc2)cc1	none (no result: IMPase cell inh, PNC inhibitor)
COc1ccc(N(C(=O)c2ccc(C(C)(C)C)cc2)S(=O)(=O)c2ccc(Cl)cc2)cc1	none (no result: HPGD inh, IMPase Li cell, ALOX15B inhib, PNC inhibitor, 12-hLO inh)
CCC/C=C/C(C)O (centres undefined)	none (no result: ALOX15B inhib, IMPase cell inh, PNC inhibitor, 12-hLO inh)
Cc1ccc(-n2nnnc2SCC(=O)N2c3ccccc3NC(=O)C2(C)C)cc1	PNC inhibitor -100
S=c1nc(-c2nc(=S)[nH]c3c2CCCCCCCCCC3)c2c([nH]1)CCCCCCCCCC2	none (no result: IMPase cell inh, PNC inhibitor)
O=[N+]([O-])c1c(NCCCO)cc(Sc2nc3ccccc3s2)c2nonc12	HPGD inh 2.82µM, ALOX15B inhib inconclusive
O=C(c1ccncc1)c1ccc(NS(=O)(=O)c2ccc(Br)s2)cc1	HPGD inh 28µM
O=C(c1cnn2c(C(F)(F)F)cc(-c3ccc4c(c3)OCO4)nc12)N1CCCC1	HPGD inh 4.5µM
CCc1ccc(O)c(N=Cc2ccccc2O)c1	ALOX15B inhib 15.8µM, 12-hLO inh inconclusive
CCOc1cc(/C=C2/C(=O)N(c3ccccc3)N=C2C)ccc1OC(=O)c1ccco1	HPGD inh 8.91µM, ALOX15B inhib inconclusive
COc1ccccc1N(CC(=O)Nc1ccc2c(c1)OCO2)S(=O)(=O)c1ccc(C)cc1	none (no result: HPGD inh, IMPase Li cell, ALOX15B inhib, PNC inhibitor, 12-hLO inh)
CCc1nc(-c2ccc(C)nc2OC)no1	none
COC(=O)C1=C(C(=O)OC)[C@@H]2Nc3ccccc3[C@@]23C[C@@H](C(=O)OC)N(S(=O)(=O)c2cccs2)C3=N1	none (no result: ALOX15B inhib, IMPase cell inh, PNC inhibitor)
CN(Cc1cccs1)S(=O)(=O)c1cccs1	HPGD inh 28µM, PNC inhibitor inconclusive
COc1ccc(S(=O)(=O)N(CCc2ccccc2)CC(=O)Nc2cccc(OC)c2)cc1	none (no result: HPGD inh, IMPase Li cell, ALOX15B inhib, PNC inhibitor, 12-hLO inh)
Cc1ccc(CNc2ccc(N3CCOCC3)cc2)s1	ALOX15B inhib 15.8µM, 12-hLO inh inconclusive
O=C(CCCSc1nc(-c2ccco2)cc(C(F)(F)F)n1)NCC1CCCO1 (centres undefined)	HPGD inh 7.9µM (no result: ALOX15B inhib)
Cc1cc(Cl)ccc1NC(=O)CCC(=O)O	PNC inhibitor -83.5 (no result: ALOX15B inhib, IMPase cell inh)
Cc1cc(C)cc(Oc2coc3c(CN4CCN(C)CC4)c(O)ccc3c2=O)c1	none (no result: HPGD inh, IMPase Li cell, ALOX15B inhib, PNC inhibitor, 12-hLO inh)
CCCCNC(=S)N(C)/N=C/c1ccc(F)cc1	HPGD inh 28µM (no result: ALOX15B inhib, IMPase cell inh)
CCc1ccc(C(=O)NN(C(=O)c2ccc(CC)cc2)C(C)(C)C)cc1	HPGD inh 25µM (no result: ALOX15B inhib, IMPase cell inh)
Cc1ccc(-c2nnc3c4ccccc4c(C)nn23)cc1NC(=O)c1ccccc1Cl	none (no result: HPGD inh, IMPase Li cell, ALOX15B inhib, PNC inhibitor, 12-hLO inh)
COc1ccc(CNc2ccnc(-c3ccccc3Cl)n2)c(OC)c1	none (no result: HPGD inh, IMPase cell inh, PNC inhibitor, 12-hLO inh)
COCCc1ccc(OCC(O)CNC(C)C)cc1 (centres undefined)	PNC inhibitor -91 (no result: IMPase cell inh)
CC(=O)N1CCN(c2ccc(NCc3ccc(C)s3)cc2)CC1	ALOX15B inhib 12.6µM, PNC inhibitor inconclusive, 12-hLO inh 11.2µM
O=C(c1ccco1)N1CCN(C(=O)c2sccc2-c2ccccc2)CC1	PNC inhibitor -100 (no result: ALOX15B inhib)
CCCN(CCC)CCCNC(=O)CN1C(=O)CSc2ccc(S(=O)(=O)N3CCOCC3)cc21	none (no result: HPGD inh, ALOX15B inhib, IMPase cell inh, PNC inhibitor, 12-hLO inh)
Cc1cccc(C(=O)Nc2cccc(C(=O)N3CCOCC3)c2)c1	PNC inhibitor -107.5
Cc1c(Cl)c(C(=O)N2CCCC2)nn1C	none (no result: ALOX15B inhib, IMPase cell inh)
Cc1cc(C)cc(C(=O)N2CC(=O)Nc3ccccc32)c1	PNC inhibitor -80
CCN(CC)CCNC(=O)c1cc(Sc2nnc(C)s2)nc2ccccc12	HPGD inh 1.3µM (no result: ALOX15B inhib, IMPase cell inh)
CCN(CC(=O)Nc1ccccc1Br)C1CCCCC1	none (no result: HPGD inh, ALOX15B inhib, IMPase cell inh, PNC inhibitor, 12-hLO inh)
COc1cc(/C=C2/C(=O)NN(c3cccc(C)c3)C2=O)cc([N+](=O)[O-])c1O	none (no result: HPGD inh, ALOX15B inhib, IMPase cell inh, PNC inhibitor, 12-hLO inh)
